# Test results from PubChem BioAssay (EPA / NIEHS).
# Records with an inconclusive call do not appear. Calls of active or inactive are those of the source. Rule for the calls: active = hit-call score of the fitted dose curve at least 0.9, where 1 is the maximum; inconclusive = response in the unintended direction; inactive = score below 0.9.
# Assay: IUF_NPC5_oligodendrocyte_differentiation_120hr: Leibniz Research Institute for Environmental Medicine (IUF) 120-hour Oligodendrocyte Differentiation Assay (NPC5) (AID 2284304);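 note: share of O4-positive cells among Hoechst nuclei found by CNN image analysis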
# Description: IUF_NPC2-5 is a cell-based, multiplexed assay that uses hNPC, a human primary neural progenitor cells, with measurements taken at 72 or 120 hours after chemical dosing in a 96-well plate. Human neural progenitor cells (hNPC) are generated from human fetal brain cortex at gestational week (GW) 16-19. In the neural progenitor cell migration and differentiation assay (NPC2-5), hNPCs grown as spheres are plated on an extracellular matrix and migrate and differentiate out of the sphere core. The processes radial glia migration, neuronal and oligodendrocyte migration as well as neuronal differentiation, neuronal morphology and oligodendrocyte differentiation are studied using automated phase contrast imaging and automated fluorescence imaging in combination with high content image analysis. In parallel, the cell viability is assessed using an alamar blue viability assay and the cytotoxicity using a lactate dehydrogenase dependent membrane integrity assay.IUF_NPC5_oligodendrocyte_differentiation_120hr is one of 12 assay components measured from the IUF_NPC2-5 assay. Oligodendrocyte differentiation at 120 hr is determined as the number of all O4-positive cells in percent of the number of Hoechst-positive nuclei in the total neurosphere migration area (see IUF_NPC2a_ glia_migration_120hr) after 120 hr of migration/differentiation. Oligodendrocytes are automatically identified using a convolutional neural network (CNN) that was trained using manually annotated images of differentiated oligodendrocytes.Data from the IUF_NPC5_oligodendrocyte_differentiation_120hr component was analyzed at the endpoint IUF_NPC5_oligodendrocyte_differentiation_120hr in the positive analysis fitting direction relative to DMSO as the negative control and baseline of activity. Using a type of differentiation reporter, loss-of-signal activity can be used to understand developmental effects.
# Culture protocol: After the cell expansion period the cells are cultured for up to four weeks in which they are passaged every week as described in 3.6. Between one to three days after passaging spheres at a size of 0.3 mm are picked for the test method. For the assessment of neural progenitor cell migration and differentiation, the spheres are plated on poly-D-lysine/laminin coated 96-well flat bottom plates in differentiation medium (N2) to initiate migration and differentiation. Thereby one 0.3 mm big sphere is plated in the middle of a well. The differentiation medium consists of DMEM and Ham's F12 at a ratio of 3 to 1 supplemented with 1% N2 and 1% penicillin and streptomycin. Within 5 days NPCs radially migrate out of the sphere core and differentiate into radial glia cells (nestin positive), neurons (TUBB3 positive), oligodendrocytes (O4 positive) and astrocytes (GFAP positive). Cultivation during the test method is performed at 37C and 5% CO2 at a ph of 7.2-7.6.Exposure: 0.3 mm big hNPC are plated in the already prepared test conditions. Exposure starts at day 0 of differentiation and is continued over five days of differentiation until the experiment is terminated. Cells are fed with fresh medium at day 3 of differentiation. Therefore, half of the test condition solution (e.g. solvent control or compound dilution) is replaced by freshly prepared test condition solution.Test Method: Migration distance and cytotoxicity is determined after 72 hours based on brightfield images of each well. The assay is terminated by the assessment of cell viability and cytotoxicity as well as cell fixation after 120 h. Immunocytochemistry is performed for Hoechst positive nuclei, TUBB3 positive neurons and O4 positive oligodendrocytes. On the ICC images, migration after 120 hours, neuronal and oligodendrocyte number, neuronal morphology and neuron/oligodendrocyte specific migration is assessed. immunocytochemical staining (ICC) generates an image for each sphere. […]
Compound,outcome,AC50
CC1(C)[C@@H](C=C(Cl)Cl)[C@@H]1C(=O)O[C@@H](C#N)c1ccc(F)c(Oc2ccccc2)c1,inactive,
CC1(C)[C@H](C(=O)O[C@H](C#N)c2cccc(Oc3ccccc3)c2)[C@@H]1C=C(Br)Br,,0.729 µM (active)
CCOP(=O)(OCC)SCSCC,inactive,
[Cd+2].[Cl-].[Cl-],,17.5 µM (active)
CC(C)CC(C)c1sccc1NC(=O)c1cn(C)nc1C(F)(F)F (stereo unspecified),,5.68 µM (active)
CCOP(=S)(OCC)SCS(=O)C(C)(C)C (stereo unspecified),inactive,
Cc1ccc(OP(=O)(Oc2ccc(C)cc2)Oc2ccc(C)cc2)cc1 (tested in a mixture with another compound),inactive,
[O-][Cl+3]([O-])([O-])O,inactive,
CCOP(=O)(OCC)SCSC(C)(C)C,inactive,
COP(=O)(OC)SCN1C(=O)c2ccccc2C1=O,inactive,
CC1(C)C(C=C(Cl)Cl)C1C(=O)O[C@H](C#N)c1cccc(Oc2ccccc2)c1 (stereo partly specified),,1.32 µM (active)
Brc1ccc(Oc2ccc(Br)cc2Br)c(Br)c1,,10.4 µM (active)
CC1(C)C(C=C(Cl)c2ccc(Cl)cc2)C1C(=O)OC(C#N)c1ccc(F)c(Oc2ccccc2)c1 (stereo unspecified),inactive,
C[n+]1ccc(-c2ccccc2)cc1,inactive,
CC(C)CCCCCCCOP(=O)(Oc1ccccc1)Oc1ccccc1,,5.15 µM (active)
O=[As]O,inactive,
Brc1ccc(Oc2cc(Br)c(Br)cc2Br)c(Br)c1,inactive,
Cn1nc(C(F)(F)F)c(CS(=O)(=O)C2=NOC(C)(C)C2)c1OC(F)F,inactive,
O=C1N[C@@H]2C(=C[C@H](O)[C@@H](O)[C@H]2O)c2cc3c(c(O)c21)OCO3,,0.0121 µM (active)
CCOP(=O)(Oc1cnc(C(C)(C)C)nc1)OC(C)C (stereo unspecified),inactive,
CC1(C)C(C=C(Cl)Cl)[C@H]1C(=O)O[C@H](C#N)c1cccc(Oc2ccccc2)c1 (stereo partly specified),,1 µM (active)
